Reference: PubChem BioAssay AID1578 (Sanford-Burnham Center for Chemical Genomics, 2009)
Out of some 290,000 compounds screened, about 3,000 (1%) were called active. For the sample, actives were picked, then their nearest neighbours and some compounds at random. Values without a mark were called inactive. Cut-off read from the data, not from the text of the source: active = inhibition mostly above about 36% (no sharp cut-off); inactive = mostly below about 34%.

Assay: NOD1 signaling inhibitors, primary screen, cell-based, luminescence, uHTS (AID 1578);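 note: HEK-293T reporter cells stimulated with the NOD1 agonist gamma-tri-DAP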
Settings: NOD1-driven NF-kB luciferase reporter cells, at 4 µM, stronger effect = higher value

Row | SMILES | inhibition
1 | COc1ccc2cc(CO)c(Cl)nc2c1 | -28.1%
2 | O=C(O)/C(=C\c1ccccc1OC(F)F)Sc1nnc(-c2ccc(F)cc2)o1 | 32.5% (active)
3 | CCO[C@H]1OC(C(=O)O)=C[C@@H](c2ccc3c(c2)OCO3)[C@@H]1CCCO | -10.4%
4 | CC(C)(C)c1ccc(C(=O)Nc2ccc(CC(=O)O)cc2)o1 | 76.3% (active)
5 | CCCC(=O)C1=C(O)C(C(=O)OC)C(C)(C)CC1=Nc1ccccc1 (stereo not drawn) | -9.6%
6 | Nn1cnnc1N/N=C/c1ccc(Cl)cc1Cl | -3.2%
7 | O=C1N/C(=N\N=C\c2cccnc2)SC1Cc1ccc(SC(F)F)cc1 (stereo not drawn) | 106% (active)
8 | Cc1ccc(-n2cc(C(=O)O)c(=O)cc2C)c(C)c1 | -25.8%
9 | N/C(=N\OC(=O)c1cc(Cl)ccc1Cl)c1ccccn1 | 9.6%
10 | COc1ccc(C(=O)/C=C/c2ccccc2C(F)(F)F)cc1 | -21.4%
11 | CCOc1ccc(-c2nnc(NC(=O)Cc3ccc(OC)cc3)o2)cc1 | -18.3%
12 | CCOc1ccc(/C=N/NC(=O)C(=O)N2CCCCCC2)c2ccccc12 | 12%
13 | Cc1cccc(CN2CCc3c([nH]c4ccccc34)C2)c1 | -0.6%
14 | CCC(CCC(=O)Nc1nncs1)C(=O)O (stereo not drawn) | 0.6%
15 | O=C(Nc1nonc1NC(=O)c1cccs1)c1cccs1 | 58.9% (active)
16 | COc1ccc2c(c1OC)C(=O)N(c1ncn[nH]1)C2 | -15.4%
17 | O=C(O)CCc1cc(I)c(Oc2ccc(O)c(I)c2)c(I)c1 | 51.7% (active)
18 | NC(=S)N/N=C/c1ccc(C(F)(F)F)cc1 | -16%
19 | COc1cc(OC)c(NC2c3ccccc3C(=O)N2c2cc(C)ccn2)cc1Cl (stereo not drawn) | -37.7%
20 | Oc1ccc(Br)cc1C=Nc1ccc2c3c(cccc13)CC2 | 101% (active)
21 | Nc1[nH]c(N=NC(=O)c2ccc(Cl)cc2)c2ccccc12 | -25.6%
22 | CC(C)Cc1ccc(C(C)C(N)=NCCc2ccccc2)cc1 (stereo not drawn) | -10.4%
23 | CCOC(=O)CNc1cccc(C(F)(F)F)c1 | -35.5%
24 | CC1CSc2ccccc2NC1=S (stereo not drawn) | -19.1%
25 | O=C(c1ccc(Cl)c(S(=O)(=O)N2CCCC2)c1)N1CCN(c2ccc(F)cc2)CC1 | 0.4%

Row | SMILES | inhibition
26 | COc1cccc(CNC(=O)COc2ccc(C(=O)c3ccccc3)cc2)c1 | 4%
27 | CC1(C)C2CCC1(C)C(OC(=O)C[n+]1ccccc1N)C2 (stereo not drawn) | -14.7%
28 | CC1=C(C(=O)OCc2ccccc2)C(c2cccc(Cl)c2Cl)NC(=O)N1CCCCCC(=O)O (stereo not drawn) | 8.9%
29 | O=C(CCCn1cc([N+](=O)[O-])cn1)Nc1cccnc1 | -11.6%
30 | Cc1ccc2nc(Cl)c(/C=C/C(=O)c3ccco3)cc2c1 | -0.1%
31 | CCOC(=O)c1cnn(-c2nc3sc4c(c3c(=O)[nH]2)CCCC4)c1N | 63.7% (active)
32 | CCOC(=O)c1c(C)[nH]c(C)c1S(=O)(=O)N(C)CC(=O)NCc1cccc(Br)c1 | -19.6%
33 | C=C(C)c1cccc(C(C)(C)NC(=O)Nc2cc(C)ccc2OC)c1 | -33%
34 | C=CCn1c(=O)c2c3c(sc2n2c(Nc4ccc(C(=O)OCC)cc4)nnc12)CCCC3 | -30.7%
35 | Cc1ccccc1CC(=O)N1CCCC(CCC(=O)N2CCN(c3ccccn3)CC2)C1 (stereo not drawn) | -12.6%
36 | Nc1c(-c2ccccc2)c(CSc2nc3ccccc3[nH]2)nn1-c1cccc(C(=O)O)c1 | -21.3%
37 | CCC(CC)=NNC(=O)c1ccccc1OCc1ccc(F)cc1 | -13.1%
38 | O=C(CN1C(=O)/C(=C/c2ccccc2F)Sc2ccccc21)NCc1cccnc1 | 59.2% (active)
39 | CC1OC2(C)OC(=N)C1(C#N)C(C#N)(C#N)C2c1ccccc1 (stereo not drawn) | -6.3%
40 | Cc1ccc2ncnc(Nc3cccc([N+](=O)[O-])c3)c2c1 | 13.8%
41 | CCN(CC)CCNCc1cc(Br)ccc1OCC(=O)NCc1ccccc1 | 7.4%
42 | CC1CCc2nc(NC(=O)c3ccco3)sc2C1 (stereo not drawn) | 42.5% (active)
43 | O=C(Nc1ccccc1C(=O)NCc1ccccc1)c1ccco1 | -14.6%
44 | Cc1ccc(C(=O)CC(=O)c2ccccc2)cc1 | -42.7%
45 | O=C(NCc1cccnc1)/C(=C/c1ccc(-c2cccc(C(F)(F)F)c2)o1)NC(=O)c1ccccc1 | 11.9%
46 | CCOC(=O)Cc1[nH]nc2c1C(c1ccsc1)C(C#N)=C(N)O2 (stereo not drawn) | -16.3%
47 | COc1ccc(CC(=O)Oc2ccc(F)cc2)cc1 | -9.7%
48 | O=[N+]([O-])c1cccc(CN2CCCCCC2)c1 | 82.1% (active)
49 | COc1cc(-c2cc(-c3ccccc3)nc(SCC(=O)O)c2C#N)cc(OC)c1OC | -3.4%
50 | CNC(=O)c1ccccc1S(=O)c1ccccc1COC(C)=O (stereo not drawn) | -5.2%

Row | SMILES | inhibition
51 | Cc1ccc(C)c(OC(=O)c2cccnc2)c1 | -20.5%
52 | CNC(=O)Cc1csc2ccc(Cl)cc12 | -7.2%
53 | COc1ccc(C(=O)Nc2cc(OC)c(Cl)cc2OC)cc1 | -33.1%
54 | CC(C)CCNC(=O)c1ccc2c(SCC(=O)O)c3c(nc2c1)CCCC3 | -29.5%
55 | Cc1ccc(Nc2nc(-c3ccccc3)cs2)nc1 | -37%
56 | COc1ccc(C2(C)NC(=O)N(CC3CCCCC3)C2=O)cc1 (stereo not drawn) | 1.3%
57 | CCn1c(SCC(=O)N/N=C(\C)c2ccco2)nnc1-c1ccccc1 | -25.7%
58 | COc1ccccc1OC(=O)Cc1cccc2ccccc12 | 63.8%
59 | CCOC(=O)C1CCCN(C(=O)CCCn2nnnc2CN2CCC(C)CC2)C1 (stereo not drawn) | -6.9%
60 | CC(=O)NC1(c2ccccc2)CCN(c2nc(C)cc(C)n2)CC1 | -0.9%
61 | CCCCn1c(O)c(N=NC(=O)c2ccncc2)c2cc(Br)ccc21 | 46.8%
62 | CCCCCCCCCCCC(=O)NC(C(=O)O)C(O)c1ccccc1 (stereo not drawn) | 55.2% (active)
63 | O=C(CS(=O)(=O)c1cn(CC(=O)N2CCCC2)c2ccccc12)Nc1ccccc1 | -8.1%
64 | Cc1sc2nc[nH]c(=S)c2c1-c1ccccc1 | 99.2% (active)
65 | CC1CCCCC1NC(=O)CCn1ccc2cc(S(=O)(=O)N3CCCC3)ccc21 (stereo not drawn) | 13.3%
66 | CN1C(CC(=O)Nc2ccc(Cl)cc2Cl)c2ccccc2CC1(C)C (stereo not drawn) | 2.4%
67 | CN(C)S(=O)(=O)Oc1ccc(C(=O)Nc2cccc(Cl)c2)cc1 | -35.9%
68 | COc1ccc(OC)c(NC(=O)NNC(=O)CCCOc2ccc(Cl)cc2C)c1 | -14%
69 | CC(=O)NC1(c2ccccc2)CCN(c2cc(C)nc(-c3ccccc3)n2)CC1 | 52.2% (active)
70 | COc1ccc(N2CCN(C(=O)NC(=O)c3ccc(Cl)cc3)CC2)cc1 | -13.4%
71 | Cc1ccccc1NC(=S)N1CCN(Cc2ccc3c(c2)OCO3)CC1 | -15.3%
72 | CCOC(=O)/C(=N/Nc1ccccc1)N1CCCc2ccccc21 | 90.5% (active)
73 | CC1(C)OC(=O)CC1C(=O)NCc1ccccc1 (stereo not drawn) | -18.4%
74 | O=C(Nc1ccc(OCC(F)(F)C(F)F)c(C(F)(F)F)c1)c1ccccc1O | 77.1% (active)
75 | Nc1nc(Cl)cc(N2CCC(c3cc(-c4ccc(Cl)cc4Cl)n[nH]3)CC2)n1 | 34.5%

Row | SMILES | inhibition
76 | CCOC(=O)/C(=N/Nc1ccc(Cl)cc1)S(=O)(=O)c1ccccc1 | -14.8%
77 | CCCc1nnc(SCC(=O)O)n1CC | -9.2%
78 | O=C(/C=C/c1ccccc1)Nc1cc(C(=O)O)cc(C(=O)O)c1 | -46.3%
79 | COc1ccc(Cl)cc1NC(=O)N(C)Cc1c(C)nn(C)c1C | -24.6%
80 | COc1ccc(CC(=O)Nc2ncc([N+](=O)[O-])s2)cc1OC | -65%
81 | Cc1nn(-c2ccccc2)c(=S)n1-c1ccccc1 | -7%
82 | COP(=O)(OC)C(Nc1ccc(Cl)cc1)c1ccccc1 (stereo not drawn) | -7.2%
83 | Cn1ccnc1C(=O)c1ccc(N)cc1 | -32.6%
84 | C/C(=N/Nc1ncc(C(F)(F)F)cc1Cl)c1ccncc1 | -9%
85 | C=CCNC(=O)c1oc2ccc(S(=O)(=O)N3CCC4(CC3)OCCO4)cc2c1C | -20.9%
86 | COc1cc(/C=N/NC(=O)c2cnn3c(C)cc(-c4ccccc4)nc23)ccc1O | 46.9%
87 | Cn1cnc2cc(NC(=O)COc3ccccc3)ccc21 | -63.1%
88 | COc1cccc(CN2CCN(C(=S)NCc3ccc(Cl)cc3)CC2)c1 | -10.4%
89 | O=C1CC(c2nc3ccccc3[nH]2)CN1Cc1ccccc1 (stereo not drawn) | -15%
90 | Clc1ccc(COn2c(-c3ccc(Cl)cc3)nc3ccccc32)cc1 | -31.8%
91 | COc1cccc2sc3ccc(C#Cc4ccc(N)cc4)cc3c(=O)c12 | -70%
92 | Cn1c(/C(C#N)=C(\O)c2ccc(Cl)s2)nc2ccccc21 | 11.7%
93 | O=C(NNC1=Nc2ccccc2SC1)c1ccc(F)cc1 | 18.7%
94 | Cc1ccccc1CSCCNC(=O)CCSc1ccccc1 | 71.3% (active)
95 | Cc1cc(N)c2ccccc2n1 | -45.9%
96 | Cc1ccc(NC(=O)/C=C/c2cccc(C(F)(F)F)c2)cc1 | 15.4%
97 | Cc1ccc(S(=O)(=O)CCc2nnc(NC(=O)C3CCCCC3)s2)cc1 | 1.5%
98 | O=C(COc1ccccc1Cl)NNC(=O)c1cc(S(=O)(=O)N2CCOCC2)ccc1N1CCCC1 | -47.2%
